Results filed as inconclusive are left out. A number with no mark means an inactive call. Calls of active or inactive are those of the source. Calls come from the whole dose curve; as a rule, active = well fitted curve in the direction sought with a large enough effect; inconclusive = small, poorly fitted or top-dose-only effect, or another doubt; inactive = no such curve, though single readings can be large; an effect the other way counts as inactive or inconclusive.
Molecular target: Aldehyde dehydrogenase, mitochondrial (Homo sapiens) (UniProt P05091)
Assay: qHTS for Inhibitors of the Aldehyde Dehydrogenase Family (ALDH2) Primary screen (AID 2061308); note: nearly all actives have a fitted effect of over 55% in size;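 for activity change, negative = inhibition: plate controls were vehicle for no effect and reference inhibitor for full effect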
Conditions: ALDH2 enzyme inhibition qHTS, 1536-well; series mostly up to 56 µM; activity change, negative = inhibition: at the top concentration
Potency is the fitted concentration of half-maximal effect.

Compound	Potency	activity change, negative = inhibition
Cc1ccc(S(=O)(=O)c2ccc([N+](=O)[O-])o2)cc1	0.562 µM (active)	–
Clc1cccc(COc2cncc(N3CCNCC3)n2)c1	–	-5.84%
CCNC(=O)OC1CCN(c2nncc3cc(OC)c(OC)cc23)CC1	–	-6.56%
N[C@H]1Cc2ccccc2N(O)C1=O	–	-17.8%
COc1cc(CC2COC(c3ccc(OC4OC(CO)C(O)C(O)C4O)c(OC)c3)C2CO)ccc1O (stereo not given)	–	-10.1% [at 28 µM]
N#Cc1ccc(C(=O)N2CCC3(CC2)N=C(N)c2c(F)ccc(F)c2N3)cn1	–	-8.76%
Cc1onc(-c2c(Cl)cccc2Cl)c1C(=O)N[C@@H]1C(=O)N2[C@@H]1SC(C)(C)[C@@H]2C(=O)O	–	-1.62%
Oc1ccc(CC2NCCc3cc(O)c(O)cc32)cc1 (stereo not given)	–	-6.47%
Cc1cc(Cl)ccc1COc1ccnn1-c1cc(C(=O)O)ccn1	–	9.79%
CCN(CC)CCOCCOC(=O)C(CC)(CC)c1ccccc1	–	-1.23%
O=c1[nH]c2cccc(N3CCN(Cc4ccc(-c5ccccc5)cc4)CC3)c2o1	–	-2.46%
N#Cc1ccc(-c2cnc3[nH]cc(NC(=O)c4cccnc4)c3c2)cc1	–	4.67%
O=C1C[C@@H](c2ccc(O)cc2)Oc2cc(O)ccc21	–	-3.52%
CC/C=C\[C@H](O)[C@H](O)C1=C(C)C(=O)[C@]2(O1)C(=O)N[C@@](O)(C(=O)c1ccccc1)[C@@H]2O	–	-16.2% [at 28 µM]
NC(N)=NCCC[C@H](NC(=O)c1sccc1NS(=O)(=O)c1cccc2nsnc12)C(=O)O	–	-8.58%
Cc1cn(C[C@H](N)C(=O)O)c(=O)n(Cc2ccsc2C(=O)O)c1=O	–	-13.8%
C[S+](CC[C@H](N)C(=O)[O-])C[C@H]1O[C@@H](n2cnc3c(N)ncnc32)[C@H](O)[C@@H]1O (stereo not given in full)	–	-15.8%
COc1cccc(OC)c1C(=O)N[C@@H]1C(=O)N2[C@@H]1SC(C)(C)[C@@H]2C(=O)O	–	-6.86%
COC(=O)[C@]1(Cc2ccc(O)c(CC=C(C)C)c2)OC(=O)C(O)=C1c1ccc(O)cc1	–	5.01% [at 28 µM]
N[C@@]1(C(=O)O)CC[C@H]2[C@H](C(=O)O)[C@H]21	–	-0.0633%

Compound	Potency	activity change, negative = inhibition
NC(=O)[C@H]1CCS[C@@H]2C[C@]3(CCCN3C(=O)Cc3ccc(NC(=O)COc4ccc(Cl)cc4Cl)cc3)C(=O)N12	–	13.7%
C=C1C(=O)O[C@H]2C[C@@H](C)[C@@H]3CCC(=O)[C@@]3(C)C[C@H]12	–	6.67%
NCc1ccc(OCCCc2sc(-c3ccc4c(c3)/C(=N/Nc3nc5ccccc5s3)CCC4)nc2C(=O)O)cc1	31.6 µM (active)	–
O=C(O)c1cccc(-c2noc(-c3ccccc3F)n2)c1	inactive	–
CC(O)(C#Cc1ccc2c(c1)N(c1nc(N)ncc1Cl)CC2)c1nccs1 (stereo not given)	–	-8.65%
CCOC(=O)[C@H](CCc1ccccc1)N[C@@H](C)C(=O)N1C(=O)N(C)C[C@H]1C(=O)O	–	-10.9%
O=C(CCN1CCN(C(=O)OCc2cc(Cl)cc(Cl)c2)CC1)c1ccc2[nH]c(=O)oc2c1	0.158 µM (active)	–
C=C1CC[C@@H]2[C@](C)(CO)[C@H](O)CC[C@@]2(C)[C@@H]1CC(=O)C1=CCOC1=O	–	-12.4%
CCC(=O)c1cc(-c2ccc(Cl)cc2)n(-c2ccc(S(N)(=O)=O)cc2)c1C	–	-9.98%
OC[C@H]1O[C@@H](n2cnc3c2NC=NC[C@H]3O)C[C@@H]1O	–	-3.12%
CCC(C)C(N)C(=O)NCCN1CCOCC1 (stereo not given)	–	-27.7%
CC(C)(CC(=O)N1CCCC1)NCC(=O)N1C[C@@H](F)C[C@H]1C#N	–	2.33%
O=C(CCl)Nc1cccc(NC2=NS(=O)(=O)c3ccccc32)c1	–	-28.3%
O=C(Nc1cc(C(F)(F)F)cc(C(F)(F)F)c1)c1cnc(Cl)nc1C(F)(F)F	–	-18%
Fc1ccc(-c2nc(C3CCNCC3)sc2-c2ccnc(NC3CC3)n2)cc1	–	-24.8%
O=C(O)c1n[nH]c2c1C[C@H]1C[C@@H]21	–	-0.905%
N#Cc1ccc(O[C@@H]2c3ccccc3C[C@H]2N2CCC[C@@H](N)C2)c(Cl)c1	–	-4.09%
O=c1cc(CN2CCOCC2)occ1OCCCCCSc1ccnc2cc(C(F)(F)F)ccc12	–	8.28%
CC1(C)C[C@H]2C=C(C=O)[C@]3(C(=O)O)C[C@]3(C)[C@H]2C1	–	-24.7%
COc1ccc(CC2NCCc3c2[nH]c2ccc(C)cc32)cc1OC (stereo not given)	–	-17.2%

Molecular target: Retinaldehyde dehydrogenase 3 (Homo sapiens) (UniProt P47895)
Assay: qHTS for Inhibitors of the Aldehyde Dehydrogenase Family (ALDH1A3) Confirmatory screens (AID 2061311); note: nearly all actives have a fitted effect of over 60% in size; for activity change, negative = inhibition: % is set by controls: 0 for no effect and ±100 for the full control effect
Conditions: ALDH inhibition qHTS; series mostly up to 46 µM; activity change, negative = inhibition: at the top concentration

Compound	Potency	outcome	activity change, negative = inhibition
Cc1ccc(S(=O)(=O)c2ccc([N+](=O)[O-])o2)cc1	11.2 µM (active)	–	–
Clc1cccc(COc2cncc(N3CCNCC3)n2)c1	–	inactive	–
CCNC(=O)OC1CCN(c2nncc3cc(OC)c(OC)cc23)CC1	–	–	-4.27%
N[C@H]1Cc2ccccc2N(O)C1=O	–	–	-14.5%
COc1cc(CC2COC(c3ccc(OC4OC(CO)C(O)C(O)C4O)c(OC)c3)C2CO)ccc1O (stereo not given)	11 µM (active)	–	–
N#Cc1ccc(C(=O)N2CCC3(CC2)N=C(N)c2c(F)ccc(F)c2N3)cn1	–	–	-1.45%
Cc1onc(-c2c(Cl)cccc2Cl)c1C(=O)N[C@@H]1C(=O)N2[C@@H]1SC(C)(C)[C@@H]2C(=O)O	–	–	-8.19%
Oc1ccc(CC2NCCc3cc(O)c(O)cc32)cc1 (stereo not given)	–	–	-18.3%
Cc1cc(Cl)ccc1COc1ccnn1-c1cc(C(=O)O)ccn1	–	–	-18.5%
CCN(CC)CCOCCOC(=O)C(CC)(CC)c1ccccc1	–	–	-17.9% [at 0.022 µM]
O=c1[nH]c2cccc(N3CCN(Cc4ccc(-c5ccccc5)cc4)CC3)c2o1	–	–	-10.9%
N#Cc1ccc(-c2cnc3[nH]cc(NC(=O)c4cccnc4)c3c2)cc1	3.16 µM (active)	–	–
O=C1C[C@@H](c2ccc(O)cc2)Oc2cc(O)ccc21	12.7 µM (active)	–	–
CC/C=C\[C@H](O)[C@H](O)C1=C(C)C(=O)[C@]2(O1)C(=O)N[C@@](O)(C(=O)c1ccccc1)[C@@H]2O	–	–	-16.2% [at 25.8 µM]
NC(N)=NCCC[C@H](NC(=O)c1sccc1NS(=O)(=O)c1cccc2nsnc12)C(=O)O	–	–	-14.7%
Cc1cn(C[C@H](N)C(=O)O)c(=O)n(Cc2ccsc2C(=O)O)c1=O	–	–	-5.4%
C[S+](CC[C@H](N)C(=O)[O-])C[C@H]1O[C@@H](n2cnc3c(N)ncnc32)[C@H](O)[C@@H]1O (stereo not given in full)	–	–	-6.46%
COc1cccc(OC)c1C(=O)N[C@@H]1C(=O)N2[C@@H]1SC(C)(C)[C@@H]2C(=O)O	–	–	1.51%
COC(=O)[C@]1(Cc2ccc(O)c(CC=C(C)C)c2)OC(=O)C(O)=C1c1ccc(O)cc1	12.3 µM (active)	–	–
N[C@@]1(C(=O)O)CC[C@H]2[C@H](C(=O)O)[C@H]21	–	–	-1.35%

Compound	Potency	outcome	activity change, negative = inhibition
NC(=O)[C@H]1CCS[C@@H]2C[C@]3(CCCN3C(=O)Cc3ccc(NC(=O)COc4ccc(Cl)cc4Cl)cc3)C(=O)N12	–	–	-11.2%
C=C1C(=O)O[C@H]2C[C@@H](C)[C@@H]3CCC(=O)[C@@]3(C)C[C@H]12	14.2 µM (active)	–	–
NCc1ccc(OCCCc2sc(-c3ccc4c(c3)/C(=N/Nc3nc5ccccc5s3)CCC4)nc2C(=O)O)cc1	14.2 µM (active)	–	–
O=C(O)c1cccc(-c2noc(-c3ccccc3F)n2)c1	0.159 µM (active)	–	–
CC(O)(C#Cc1ccc2c(c1)N(c1nc(N)ncc1Cl)CC2)c1nccs1 (stereo not given)	–	–	-18.3%
CCOC(=O)[C@H](CCc1ccccc1)N[C@@H](C)C(=O)N1C(=O)N(C)C[C@H]1C(=O)O	–	–	-11.8%
O=C(CCN1CCN(C(=O)OCc2cc(Cl)cc(Cl)c2)CC1)c1ccc2[nH]c(=O)oc2c1	1.42 µM (active)	–	–
C=C1CC[C@@H]2[C@](C)(CO)[C@H](O)CC[C@@]2(C)[C@@H]1CC(=O)C1=CCOC1=O	–	–	-27.1% [at 25.8 µM]
CCC(=O)c1cc(-c2ccc(Cl)cc2)n(-c2ccc(S(N)(=O)=O)cc2)c1C	–	–	-13.4%
OC[C@H]1O[C@@H](n2cnc3c2NC=NC[C@H]3O)C[C@@H]1O	–	–	-13.7%
CCC(C)C(N)C(=O)NCCN1CCOCC1 (stereo not given)	–	–	-7.27%
CC(C)(CC(=O)N1CCCC1)NCC(=O)N1C[C@@H](F)C[C@H]1C#N	–	–	-4.38%
O=C(CCl)Nc1cccc(NC2=NS(=O)(=O)c3ccccc32)c1	–	–	-10%
O=C(Nc1cc(C(F)(F)F)cc(C(F)(F)F)c1)c1cnc(Cl)nc1C(F)(F)F	–	–	2.43%
Fc1ccc(-c2nc(C3CCNCC3)sc2-c2ccnc(NC3CC3)n2)cc1	–	–	-11.3%
O=C(O)c1n[nH]c2c1C[C@H]1C[C@@H]21	–	–	-17%
N#Cc1ccc(O[C@@H]2c3ccccc3C[C@H]2N2CCC[C@@H](N)C2)c(Cl)c1	–	–	0.714%
O=c1cc(CN2CCOCC2)occ1OCCCCCSc1ccnc2cc(C(F)(F)F)ccc12	–	–	-26.6%
CC1(C)C[C@H]2C=C(C=O)[C@]3(C(=O)O)C[C@]3(C)[C@H]2C1	–	–	-14.8%
COc1ccc(CC2NCCc3c2[nH]c2ccc(C)cc32)cc1OC (stereo not given)	–	–	1.5%
